Results reported in PubChem BioAssay (Tox21).
Unmarked numbers belong to inactive results. Results filed as inconclusive are left out. Where a call stands in place of a potency, no number is given. Calls of active or inactive are those of the source. Unless noted, calls come from the whole dose curve; as a rule, active = well fitted curve in the direction sought with a large enough effect in the repeat runs; inconclusive = weak or mixed curves; inactive = no such curve, though single readings can be large; an effect the other way counts as inactive or inconclusive.

How the values were obtained:
[1] = A CellTox Green Cytotoxicity Assay to monitor cytotoxicity in HepG2 cells - 8 hour (AID 1224890); note: nearly all actives have a fitted effect of over 45% in size
Outline: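 HepG2 cells were seeded together with the CellTox Green dye at 600 cells/well, left 5 h at 37 C/5% CO2, then given compounds in DMSO. Fluorescence from dye bound to dead-cell DNA was read repeatedly over 40 h of treatment at 37 C.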

[2] = qHTS assay to identify small molecule antagonists of the estrogen receptor alpha (ER-alpha) signaling pathway using the BG1 cell line in the presence of 0.1 nM 17-beta-estradiol - cell viability counter screen (AID 1259241); note: nearly all actives have a fitted effect of over 40% in size
Outline: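 Cells were plated and left 24 hr, compounds in DMSO were pinned in, 17beta-estradiol was added to 0.1 nM final, and after 22 hr CellTiter-Fluor reagent was added for 30 min before fluorescence was read.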

[3] = qHTS assay to identify small molecule antagonists of the androgen receptor (AR) signaling pathway using the MDA cell line in the presence of 0.5 nM R1881 - cell viability counter screen (AID 1259242); note: nearly all actives have a fitted effect of over 45% in size
Outline: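 MDA-kb2 cells (human breast carcinoma, stably carrying MMTV-luciferase reporter) were exposed to compounds with 0.5 nM R1881 (final) for 16 hr at 37C, 0% CO2; viability then read as live-cell protease fluorescence (CellTiter-Fluor, 30 min) in the same wells.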

[4] = qHTS assay to identify small molecule HDAC inhibitors - cell viability counter screen (AID 1259365); note: series mostly up to about 92 µM; nearly all actives have a fitted effect of over 50% in size
Outline: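 Counter screen in wild-type HCT-116 cells: compounds dissolved in DMSO are pin-transferred onto overnight-plated cells and left 2hr at 37C. ATP-based CellTiter-Glo luminescence then measures viable cells.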

[5] = qHTS assay to identify small molecule agonists of the sonic hedgehog signaling (Shh) pathway - cell viability counter screen (AID 1259366); note: nearly all actives have a fitted effect of over 50% in size; note: potency is the fitted concentration of half-maximal effect
Outline: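 Cells are plated at 2,000 per well and left 4hr at 37C, 5% CO2 before compound addition. After 23hr of treatment, CellTiter-Fluor reagent is added for 1hr at 37C and fluorescence is measured.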

[6] = qHTS assay to identify small molecule antagonists of the sonic hedgehog signaling (Shh) pathway - cell viability counter screen (AID 1259367); note: nearly all actives have a fitted effect of over 55% in size; note: potency is the fitted concentration of half-maximal effect
Outline: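 Using CellTiter-Fluor, viability of Gli1-Luc reporter 3T3 cells is read by fluorescence in the wells used for the Shh luciferase assay. Treatment lasts 23 hr with conditioned medium, then reagent 1 hr at 37C.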

[7] = qHTS assay to identify small molecule HDAC inhibitors (AID 1259364); note: nearly all actives have a fitted effect of over 45% in size; note: potency is the fitted concentration of half-maximal effect
Outline: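 Wild-type HCT-116 cells were plated overnight, exposed to compounds for 2 h at 37 °C, then given HDAC-Glo class I/II luminogenic reagent for 30 min at room temperature before luminescence was read.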

[8] = biological target: Androgen receptor (Homo sapiens) (UniProt P10275); assay: qHTS assay to identify small molecule antagonists of the androgen receptor (AR) signaling pathway using the MDA cell line in the presence of 0.5 nM R1881 (AID 1259243); note: nearly all actives have a fitted effect of over 50% in size; note: potency is the fitted concentration of half-maximal effect
Outline: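 MDA-kb2 human breast carcinoma cells carrying an MMTV-luciferase reporter (AR- and GR-responsive) were plated, rested 5 hr at 37C, dosed with compounds, then stimulated with 0.5 nM R1881 (final) for 16 hr; luminescence was read after ONE-Glo.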

[9] = biological target: Estrogen receptor (Homo sapiens) (UniProt P03372); assay: qHTS assay to identify small molecule antagonists of the estrogen receptor alpha (ER-alpha) signaling pathway using the BG1 cell line in the presence of 0.1 nM 17-beta-estradiol (AID 1259244); note: nearly all actives have a fitted effect of over 50% in size; note: potency is the fitted concentration of half-maximal effect
Outline: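 VM7Luc4E2 cells (endogenous full-length ER-alpha, stable 4xERE-luciferase) were grown 5 days in phenol red-free medium with charcoal-stripped FBS, then exposed 22 h at 37C to compounds plus 0.1 nM (final) 17beta-estradiol; ONE-Glo luminescence read-out.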

[10] = qHTS assay to identify small molecule phospholipidosis (PLD) inducers (AID 1259344; active = well fitted curve in the direction sought with a large enough effect; an effect the other way counts as inactive or inconclusive)
Outline: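 Fluorescent phospholipid staining (LipidTOX Red) measured by automated microscopy in fixed HepG2 cells after 24 h treatment; nuclei counterstained with Hoechst 33342; amiodarone as reference inducer.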

Sequence of Estrogen receptor (Homo sapiens) (P03372 whole entry, looked up): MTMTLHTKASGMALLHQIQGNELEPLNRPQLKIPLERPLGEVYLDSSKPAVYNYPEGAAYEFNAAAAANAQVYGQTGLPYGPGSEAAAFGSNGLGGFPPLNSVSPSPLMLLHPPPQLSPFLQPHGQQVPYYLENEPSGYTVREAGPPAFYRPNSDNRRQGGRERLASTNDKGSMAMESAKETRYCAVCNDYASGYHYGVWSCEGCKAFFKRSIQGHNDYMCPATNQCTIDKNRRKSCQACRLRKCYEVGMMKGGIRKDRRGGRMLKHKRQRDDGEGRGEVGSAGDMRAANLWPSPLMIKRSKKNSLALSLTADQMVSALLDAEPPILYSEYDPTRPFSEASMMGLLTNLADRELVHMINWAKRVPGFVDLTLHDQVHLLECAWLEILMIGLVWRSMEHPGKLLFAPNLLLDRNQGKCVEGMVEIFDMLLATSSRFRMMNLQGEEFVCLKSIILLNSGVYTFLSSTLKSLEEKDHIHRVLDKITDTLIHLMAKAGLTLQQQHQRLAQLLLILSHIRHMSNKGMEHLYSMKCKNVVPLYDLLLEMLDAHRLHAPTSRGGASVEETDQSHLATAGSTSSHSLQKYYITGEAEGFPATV
Sequence of Androgen receptor (Homo sapiens) (P10275 whole entry, looked up): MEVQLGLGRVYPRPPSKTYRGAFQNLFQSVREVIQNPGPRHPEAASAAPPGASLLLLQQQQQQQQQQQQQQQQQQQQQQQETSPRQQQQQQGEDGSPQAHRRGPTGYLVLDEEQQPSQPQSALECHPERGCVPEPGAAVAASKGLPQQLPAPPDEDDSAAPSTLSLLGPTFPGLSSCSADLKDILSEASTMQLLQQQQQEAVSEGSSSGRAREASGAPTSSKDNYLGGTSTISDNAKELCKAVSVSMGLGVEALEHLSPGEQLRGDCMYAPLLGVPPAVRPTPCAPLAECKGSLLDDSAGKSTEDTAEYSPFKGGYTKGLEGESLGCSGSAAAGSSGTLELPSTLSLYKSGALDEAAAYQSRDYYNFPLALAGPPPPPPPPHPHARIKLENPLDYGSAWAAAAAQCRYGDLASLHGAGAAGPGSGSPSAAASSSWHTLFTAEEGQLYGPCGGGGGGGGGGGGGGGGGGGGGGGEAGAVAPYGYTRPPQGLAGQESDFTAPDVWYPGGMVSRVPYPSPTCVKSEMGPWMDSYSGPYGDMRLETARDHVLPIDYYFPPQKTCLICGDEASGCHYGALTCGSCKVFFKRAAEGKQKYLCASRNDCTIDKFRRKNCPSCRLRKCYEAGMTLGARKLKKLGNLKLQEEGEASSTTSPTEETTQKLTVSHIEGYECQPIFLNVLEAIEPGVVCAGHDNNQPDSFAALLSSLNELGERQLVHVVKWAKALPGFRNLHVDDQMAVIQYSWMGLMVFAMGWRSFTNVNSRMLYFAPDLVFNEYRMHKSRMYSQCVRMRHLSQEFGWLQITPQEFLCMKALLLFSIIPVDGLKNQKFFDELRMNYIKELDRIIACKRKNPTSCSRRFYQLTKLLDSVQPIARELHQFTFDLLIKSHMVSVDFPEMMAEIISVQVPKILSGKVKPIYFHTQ

Row | Structure (SMILES) | Potency [1] | Potency [2] | Potency [3] | outcome [4] | Potency [5] | Potency [6] | Potency [7] | Potency [8] | Potency [9] | Potency [10]
1 | O=C(Nc1ccc2c(c1)Cc1ccccc1-2)C(F)(F)F | inactive | inactive | inactive | inactive | inactive | inactive |  |  |  | 
2 | O=[N+]([O-])c1ccccc1CCO | inactive | inactive | inactive | inactive | inactive | inactive | inactive |  |  | 
3 | Nc1ncnc2c1ncn2[C@@H]1O[C@H](CO)[C@@H](O)[C@H]1O | inactive |  | inactive | inactive | inactive | inactive | inactive |  |  | 
4 | CC(CN=Cc1ccccc1O)N=Cc1ccccc1O (stereo not given) | inactive | inactive | inactive | inactive | inactive | inactive |  |  |  | 
5 | CCCCCCCCOCCCN |  | inactive | inactive | inactive |  |  | inactive | inactive | inactive | 
6 | c1ccc(CN(Cc2ccccc2)Cc2ccccc2)cc1 | inactive | inactive | inactive | inactive | inactive | inactive | inactive |  |  | 
7 | OCCCO |  | inactive | inactive | inactive | inactive | inactive | inactive | inactive | inactive | 
8 | CC/C=C\CCO | inactive | inactive | inactive | inactive | inactive | inactive | inactive |  |  | 
9 | CCOc1cc(OCC)c(C(C)=O)cc1OCC | inactive |  | inactive | inactive | 10.7 µM (active) | 8.48 µM (active) | inactive | 26.8 µM (active) | inactive | 
10 | CC(C(=O)O)c1ccc2c(c1)Cc1cccnc1O2 (stereo not given) |  | inactive | inactive | inactive | inactive | inactive | inactive | inactive |  | 
11 | CC1=C(C)C(=O)C(CCCCC#CCCCC#CCO)=C(C)C1=O | inactive | inactive | inactive | inactive | inactive | inactive |  |  |  | 
12 | CC(C(=O)O)c1ccc(/C=C2\CCCCC2=O)cc1 (stereo not given) | inactive | inactive | inactive | inactive | inactive | inactive |  |  |  | 
13 | COc1cc(CNC(=O)CCCC/C=C/C(C)C)ccc1O | inactive |  | inactive | inactive | inactive | inactive | inactive |  | 59.5 µM (active) | inactive
14 | O=C(O)c1cc(C(=O)O)c(C(=O)O)cc1C(=O)O |  | inactive | inactive | inactive | inactive | inactive |  | inactive | inactive | 
15 | Clc1nc2ccccc2nc1Cl | inactive | inactive |  | inactive | inactive | inactive | inactive |  | inactive | 
16 | Cc1ccc(NC(=O)c2ccc(CN3CCN(C)CC3)cc2)cc1Nc1nccc(-c2cccnc2)n1 | inactive |  | inactive | inactive |  |  | inactive |  |  | 
17 | CC(C)(Cc1c[nH]c2ccccc12)NCC(O)COc1ccccc1C#N (stereo not given) | inactive | inactive | inactive | inactive |  | inactive |  |  |  | 
18 | O=C(NC1CCN(CCc2c[nH]c3ccccc23)CC1)c1ccccc1 | inactive | inactive | inactive | inactive |  | inactive |  |  |  | 
19 | O=C1c2ccccc2C(=O)c2c1ccc(O)c2O | inactive |  |  | inactive |  | inactive | 29.8 µM (active) |  |  | inactive
20 | CC(O)C(C)O (stereo not given) | inactive | inactive | inactive | inactive | inactive | inactive | inactive |  |  | 
21 | O=C(N[C@@H](Cc1ccccc1)[C@@H](O)C(=O)N1C[C@@H](O)[C@@H](O)C1)c1cc2cc(Cl)ccc2[nH]1 |  | inactive | inactive | inactive |  |  |  |  | inactive | 
22 | CCOc1ccc2c(c1)C(C)CC(C)(C)N2 (stereo not given) |  | inactive | inactive | inactive | inactive | inactive | inactive | inactive |  | 
23 | O=C(OCCCCCOC(=O)c1ccccc1)c1ccccc1 |  | inactive | inactive | inactive | inactive | inactive | inactive |  | inactive | 
24 | CC(=O)Nc1ccn(C2COC(COC(=O)c3ccccc3)O2)c(=O)n1 (stereo not given) |  | inactive | inactive | inactive | inactive | inactive | inactive |  |  | 
25 | Nc1nc(Cl)nc2c1ncn2[C@H]1C[C@H](O)[C@@H](CO)O1 |  | inactive | inactive | inactive | inactive | inactive | inactive |  |  | inactive
26 | Nc1ccccc1Nc1ccccc1 |  | inactive | inactive | inactive | 68.8 µM (active) | 54.6 µM (active) | inactive |  |  | 
27 | O=C1C=CCCC1 |  | inactive | inactive | inactive | inactive | inactive |  |  | inactive | 
28 | O=C(O)COCC(=O)O |  | inactive | inactive | inactive | inactive | inactive | inactive |  |  | 
29 | CCCCCCCCC(=O)OCC(C)OC(=O)CCCCCCCC (stereo not given) |  | inactive | inactive | inactive | inactive | inactive | inactive |  |  | 
30 | C[C@H](N)C(=O)N[C@@H](C)C(=O)NC1[C@H]2CN(c3nc4c(cc3F)c(=O)c(C(=O)O)cn4-c3ccc(F)cc3F)C[C@@H]12 (stereo not given in full) |  | inactive | inactive | inactive | inactive | inactive | inactive | inactive |  | 
